Results filed as inconclusive are left out. A call without a number means that no potency is given here. Values without a mark were called inactive. Active and inactive are the calls of the source. Unless noted, calls follow the shape of the dose curve; as a rule, active = well fitted curve in the direction sought with a large enough effect in the repeat runs; inconclusive = weak or mixed curves; inactive = no such curve, though single readings can be large; an effect the other way counts as inactive or inconclusive.
Legend:
[1] = qHTS assay to identify small molecule agonists of the vitamin D receptor (VDR) signaling pathway - cell viability counter screen (AID 743224); also: series mostly up to about 63 µM; nearly all actives have a fitted effect of over 50% in size
How it was run: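 Viability is measured in the same wells as the VDR-bla reporter assay: after 16 h compound treatment and 2 h substrate loading, CellTiter-Glo is added and luminescence read 30 min later.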

[2] = qHTS assay to identify small molecule antagonists of the vitamin D receptor (VDR) signaling pathway - cell viability counter screen (AID 743225); also: nearly all actives have a fitted effect of over 50% in size
How it was run: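 Cytotoxicity toward the VDR-bla HEK 293T line was scored by ATP-based CellTiter-Glo luminescence, read in the wells already used for the beta-lactamase readout after 16 h compound treatment under 3 nM 1-alpha,25-dihydroxyvitamin D3 stimulation.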

[3] = qHTS assay to identify small molecule agonists of the NFkB signaling pathway - cell viability counter screen (AID 1159515; calls by dose curve; also: series mostly up to about 61 µM; nearly all actives have a fitted effect of over 55% in size)
How it was run: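 Multiplexed viability readout: after the 5 hr compound exposure and 1.5 hr FRET substrate step, CellTiter-Glo reagent went into the same NFkB-bla ME-180 wells; ATP luminescence was measured after 30 min at room temperature.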

[4] = qHTS assay to identify small molecule agonists of the endoplasmic reticulum stress response signaling pathway - cell viability counter screen (AID 1159517; calls by dose curve;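 also: HeLa cells carrying an ER stress response element beta-lactamase reporter; series mostly up to about 61 µM; nearly all actives have a fitted effect of over 50% in size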)
How it was run: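 HeLa cells carrying an ESRE-driven beta-lactamase reporter receive compound for 5 hr at 37 C. Cell viability is then gauged with CellTiter-Glo by luminescence, 30 min at room temperature.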

[5] = qHTS assay to identify small molecule antagonists of the retinoid-related orphan receptor gamma (ROR-gamma) signaling pathway - cell viability counter screen (AID 1159520); also: nearly all actives have a fitted effect of over 50% in size
How it was run: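 Cytotoxicity was read from cellular ATP (CellTiter-Glo luminescence) after 16 hr at 37 C with 1 uM doxycycline induction. The inducer was added 2 hr after compound transfer to Tet-on ROR gamma CHO cells.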

[6] = biological target: Nuclear receptor ROR-gamma (Homo sapiens) (UniProt P51449); experiment: qHTS assay to identify small molecule antagonists of the retinoid-related orphan receptor gamma (ROR-gamma) signaling pathway (AID 1159521)
How it was run: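 Readout: ONE-Glo luciferase luminescence, 30 min at room temperature. System: Tet-on RORγ CHO, RORE-LUC. Sequence: compound 2 h, doxycycline 1 uM final, 16 h at 37 C.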

[7] = qHTS assay to identify small molecule agonists of the AP-1 signaling pathway - cell viability counter screen (AID 1159525; calls by dose curve; also: nearly all actives have a fitted effect of over 55% in size)
How it was run: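 Luminescent ATP readout (Cell Titer Glo, 30 min RT), normalised to DMSO and tetra n-octyl ammonium bromide controls. Cells were ME-180 AP-1-bla in 0.5% dialyzed FBS Opti-MEM, with a 5 h, 37 °C compound exposure.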

[8] = qHTS assay to identify small molecule agonists of the AP-1 signaling pathway (AID 1159526; calls by dose curve)
[9] = biological target: Retinoic acid receptor RXR-alpha (Homo sapiens) (UniProt P19793); experiment: qHTS assay to identify small molecule agonists of the RXR signaling pathway (AID 1159527; calls by dose curve; also: nearly all actives have a fitted effect of over 35% in size)
How it was run: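 Reporter activation is measured as beta-lactamase activity via FRET substrate cleavage (emission 460/530 nm) in HEK 293T cells expressing an RXR-alpha-driven bla construct, following 16 hr compound exposure at 37 C.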

[10] = qHTS assay to identify small molecule agonists of the RXR signaling pathway - cell viability counter screen (AID 1159529); also: nearly all actives have a fitted effect of over 50% in size; also: potency is read from the fitted curve at half-maximal effect
How it was run: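 Tox21 10K compounds were tested for cytotoxicity against GeneBLAzer RXR-alpha HEK 293T cells grown in 2% charcoal-stripped FBS. Exposure lasted 16 hr at 37 C, 5% CO2; viability read by CellTiter-Glo luminescence.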

[11] = qHTS assay to identify small molecule antagonists of the retinoid acid receptor (RAR) signaling pathway - cell viability counter screen (AID 1159551); also: nearly all actives have a fitted effect of over 35% in size
How it was run: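 Cytotoxicity counter screen in C3RL4 cells: 6 h compound exposure with 1 uM retinol (final), viability from cellular ATP by luminescence.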

[12] = qHTS assay to identify small molecule agonists of the retinoic acid receptor (RAR) signaling pathway (AID 1159553)
How it was run: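 Agonist activity was scored in C3RL4 cells bearing a retinoic acid response element luciferase construct. Cells were treated with compounds for 6 hr at 37 C, and luciferase signal was measured as luminescence.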

[13] = qHTS assay to identify small molecule antagonists of the estrogen related receptor (ERR) signaling pathway - cell viability counter screen (AID 1224818);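 also: series mostly up to about 46 µM; viability measured after 17.5 h of compound exposure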
How it was run: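 Cells carrying the ERR pathway reporter were seeded and incubated for 6 hours before compound addition. After a 17.5-hour exposure at 37 C, live-cell protease activity was measured by CellTiter-Fluor fluorescence following 30 minutes of incubation.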

[14] = qHTS assay to identify small molecule antagonists of the estrogen related receptor signaling pathway with the pleiotropic PPARgamma coactivator (PGC) cell viability counter screen (AID 1224822;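 also: series mostly up to about 46 µM; viability read after 17.5 h compound exposure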)
How it was run: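 Seed PGC/ERR cells (2,000/well); incubate 6 h at 37 C/5% CO2; pin-transfer compounds in DMSO; incubate 17.5 h at 37 C; add CellTiter-Fluor; after 30 min read fluorescence.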

Retinoic acid receptor RXR-alpha (Homo sapiens), sequence (P19793 whole entry, looked up): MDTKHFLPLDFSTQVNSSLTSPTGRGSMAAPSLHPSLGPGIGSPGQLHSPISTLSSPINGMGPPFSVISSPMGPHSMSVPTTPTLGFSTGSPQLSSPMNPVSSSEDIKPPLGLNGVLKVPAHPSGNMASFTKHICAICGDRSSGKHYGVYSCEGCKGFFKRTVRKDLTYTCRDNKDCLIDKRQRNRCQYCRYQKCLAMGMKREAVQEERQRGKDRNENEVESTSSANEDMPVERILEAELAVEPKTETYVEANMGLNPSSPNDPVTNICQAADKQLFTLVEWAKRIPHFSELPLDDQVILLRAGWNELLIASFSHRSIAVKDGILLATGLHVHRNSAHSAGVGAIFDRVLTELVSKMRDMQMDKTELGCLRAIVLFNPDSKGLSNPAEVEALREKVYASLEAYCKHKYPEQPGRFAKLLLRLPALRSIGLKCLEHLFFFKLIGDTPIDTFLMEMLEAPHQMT

Structure (SMILES): CC[N+](CC)(CC(=O)Nc1c(C)cccc1C)Cc1ccccc1 (tested in a mixture with another compound)
- outcome [1]: inactive
- outcome [2]: inactive
- outcome [3]: inactive
- outcome [4]: inactive
- outcome [5]: inactive
- Potency [6]: inactive
- outcome [7]: inactive
- outcome [8]: inactive
- Potency [9]: inactive
- Potency [10]: inactive
- outcome [11]: inactive

Structure (SMILES): CC(=O)N1C[C@H](O)C[C@H]1C(=O)O
- outcome [1]: inactive
- outcome [2]: inactive
- outcome [3]: inactive
- outcome [4]: inactive
- Potency [6]: inactive
- outcome [7]: inactive
- outcome [8]: inactive
- Potency [10]: inactive
- outcome [11]: inactive

Structure (SMILES): O=C(O)c1cc(C(=O)O)cc(C(=O)O)c1
- outcome [1]: inactive
- outcome [2]: inactive
- outcome [3]: inactive
- outcome [4]: inactive
- outcome [5]: inactive
- Potency [6]: inactive
- outcome [7]: inactive
- outcome [8]: inactive
- Potency [9]: inactive
- Potency [10]: inactive
- outcome [11]: inactive
- Potency [12]: inactive

Structure (SMILES): CC(=O)Oc1cccc(C)c1
- outcome [1]: inactive
- outcome [2]: inactive
- outcome [3]: inactive
- outcome [4]: inactive
- outcome [5]: inactive
- Potency [6]: inactive
- outcome [8]: inactive
- Potency [10]: inactive
- outcome [11]: inactive

Structure (SMILES): CC(=O)Nc1ccc(OCC(O)CNC(C)C)cc1 (stereo not drawn)
- outcome [1]: inactive
- outcome [2]: inactive
- outcome [3]: inactive
- outcome [4]: inactive
- outcome [5]: inactive
- Potency [6]: inactive
- outcome [7]: inactive
- outcome [8]: inactive
- Potency [9]: inactive
- Potency [10]: inactive
- outcome [11]: inactive

Structure (SMILES): CC/C=C\CCOC(C)OCC (stereo not drawn)
- outcome [1]: inactive
- outcome [2]: inactive
- outcome [3]: inactive
- outcome [4]: inactive
- outcome [5]: inactive
- Potency [6]: inactive
- outcome [7]: inactive
- outcome [8]: inactive
- Potency [9]: inactive
- Potency [10]: inactive
- outcome [11]: inactive

Structure (SMILES): CCCO[Si](OCCC)(OCCC)OCCC
- outcome [1]: inactive
- outcome [2]: inactive
- outcome [3]: inactive
- outcome [4]: inactive
- outcome [5]: inactive
- Potency [6]: inactive
- outcome [7]: inactive
- outcome [8]: inactive
- Potency [9]: inactive
- Potency [10]: inactive
- outcome [11]: inactive

Structure (SMILES): CN1C(C)(C)CC(O)CC1(C)C
- outcome [1]: inactive
- outcome [3]: inactive
- outcome [4]: inactive
- outcome [5]: inactive
- Potency [6]: inactive
- outcome [7]: inactive
- outcome [8]: inactive
- Potency [9]: inactive
- Potency [10]: inactive
- outcome [11]: inactive

Structure (SMILES): CC[N+](C)(CC)CCOC(=O)C1c2ccccc2Oc2ccccc21
- outcome [1]: inactive
- outcome [2]: inactive
- outcome [3]: inactive
- outcome [4]: inactive
- outcome [5]: inactive
- Potency [6]: inactive
- outcome [8]: inactive
- Potency [9]: inactive
- Potency [10]: inactive
- outcome [11]: inactive
- Potency [12]: inactive

Structure (SMILES): CN(C)CCN(C)CCN(C)C
- outcome [1]: inactive
- outcome [3]: inactive
- outcome [4]: inactive
- outcome [5]: inactive
- Potency [6]: inactive
- outcome [7]: inactive
- outcome [8]: inactive
- Potency [9]: inactive
- Potency [10]: inactive
- outcome [11]: inactive

Structure (SMILES): CCN(C=O)CC
- outcome [1]: inactive
- outcome [2]: inactive
- outcome [3]: inactive
- outcome [4]: inactive
- outcome [5]: inactive
- Potency [6]: inactive
- outcome [7]: inactive
- outcome [8]: inactive
- Potency [9]: inactive
- Potency [10]: 50.3 µM (active)
- outcome [11]: inactive

Structure (SMILES): [K+]
- outcome [1]: inactive
- outcome [2]: inactive
- outcome [3]: inactive
- outcome [4]: inactive
- Potency [6]: inactive
- outcome [8]: inactive
- Potency [10]: inactive
- outcome [11]: inactive

Structure (SMILES): Cc1nc(C2CCCCC2)c(-c2ccc(S(N)(=O)=O)c(F)c2)o1
- outcome [1]: inactive
- outcome [2]: inactive
- outcome [3]: inactive
- outcome [4]: inactive
- Potency [6]: inactive
- outcome [8]: inactive
- Potency [9]: inactive
- Potency [10]: inactive
- outcome [11]: inactive

Structure (SMILES): C[N+]1(C)CCCC(OC(=O)C(O)(c2ccccc2)c2ccccc2)C1 (stereo not drawn)
- outcome [1]: inactive
- outcome [2]: inactive
- outcome [3]: inactive
- outcome [4]: inactive
- outcome [5]: inactive
- Potency [6]: inactive
- outcome [7]: inactive
- outcome [8]: inactive
- Potency [9]: inactive
- Potency [10]: inactive
- outcome [11]: inactive
- Potency [12]: inactive

Structure (SMILES): c1coc(CNc2ncnc3nc[nH]c23)c1
- outcome [1]: inactive
- outcome [2]: inactive
- outcome [3]: inactive
- outcome [4]: inactive
- outcome [5]: inactive
- Potency [6]: inactive
- outcome [7]: inactive
- outcome [8]: inactive
- Potency [9]: inactive
- Potency [10]: inactive
- outcome [11]: inactive

Structure (SMILES): CCN(CC#N)c1cccc(C)c1
- outcome [1]: inactive
- outcome [2]: inactive
- outcome [3]: inactive
- outcome [4]: inactive
- Potency [6]: inactive
- outcome [7]: inactive
- outcome [8]: inactive
- Potency [9]: inactive
- Potency [10]: inactive
- outcome [11]: inactive

Structure (SMILES): OCCc1ccccn1
- outcome [1]: inactive
- outcome [3]: inactive
- outcome [4]: inactive
- outcome [5]: inactive
- Potency [6]: inactive
- outcome [7]: inactive
- outcome [8]: inactive
- Potency [10]: inactive
- outcome [11]: inactive

Structure (SMILES): CN1CC(=O)N/C1=N/C(=O)Nc1cccc(Cl)c1
- outcome [1]: inactive
- outcome [2]: inactive
- outcome [3]: inactive
- outcome [4]: inactive
- Potency [6]: inactive
- outcome [7]: inactive
- outcome [8]: inactive
- Potency [9]: inactive
- Potency [10]: inactive
- outcome [11]: inactive
- outcome [13]: inactive
- outcome [14]: inactive

Structure (SMILES): CCCCCCCCCC[N+](C)(C)[O-]
- outcome [1]: inactive
- outcome [2]: inactive
- outcome [3]: inactive
- outcome [4]: inactive
- outcome [5]: inactive
- Potency [6]: inactive
- outcome [7]: inactive
- outcome [8]: inactive
- Potency [9]: inactive
- Potency [10]: inactive
- outcome [11]: inactive

From PubChem BioAssay (Tox21)
